# In the supplement of paper PMC10681739:
# Whole data set: some 2,700 sequences, median “arbitrary fluorescence units” near 4,100, cut for the highest 2% near 54,000. This excerpt belongs to a sample that is enriched for the highest values.
# Target: T1, ETS1 (UniProt P14921)
# T1 sequence: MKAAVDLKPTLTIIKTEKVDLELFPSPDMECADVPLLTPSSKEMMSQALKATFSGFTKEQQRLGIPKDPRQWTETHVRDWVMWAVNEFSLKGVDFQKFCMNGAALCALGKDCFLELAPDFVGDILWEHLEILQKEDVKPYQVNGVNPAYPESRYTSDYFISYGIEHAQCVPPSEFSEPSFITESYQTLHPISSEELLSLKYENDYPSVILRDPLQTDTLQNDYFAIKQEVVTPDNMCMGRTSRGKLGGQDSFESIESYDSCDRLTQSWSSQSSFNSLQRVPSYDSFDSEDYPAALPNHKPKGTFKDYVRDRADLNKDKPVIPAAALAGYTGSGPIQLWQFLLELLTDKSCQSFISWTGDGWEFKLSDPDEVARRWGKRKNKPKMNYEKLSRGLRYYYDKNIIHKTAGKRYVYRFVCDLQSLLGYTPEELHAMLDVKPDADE
# Assay: ETS1 binding intensity (PBM fluorescence) (arbitrary fluorescence units); higher = stronger binding
# Settings: ETS1 concentration 10 nM
# Description: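 gcPBM on wild-type 36-bp genomic probes with two neighbouring ETS1 sites (4-24 bp apart). Recombinant human ETS1 (10 nM) was detected with anti-ETS1 antibody fluorescence. Values are medians over 3 replicate spots. The probes sit in constant array flanks that are not printed.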
row,Sequence,ETS1 binding intensity
1,ACGACGCAGCCACTTCCGATTCCGGTCGGAGCACCG,8910
2,GTTACTTCCTCTCCCCAGGTCTCTCGGTTTCCTCAT,23600
3,GGGTCTTCCGGCCCTCTCGAAAATCATTTCCGGCAT,22500
4,CACCCATTTTCACTTCCGCTTCCGGTTGTCACAGGC,26500
5,GGGTGCTTCCGGGGCAGCGCGCGCCACTTCCGACCT,33500
6,TCATCTCTCCTGCAGGAAGGAAGTCCTGCCTCCCAC,315
7,CCCAGCTAAAGGAAGTCTGGCACTTCCTCTCCTCAA,2990
8,CGTCCACTGGAGGCTTCCTTCCGGCGCCCGCGTGCC,3590
9,CTCTGTGACTTCCTGGAGACTCACTTCCTAGATGAG,11300
10,GCCGCCGCGTACTTCCGGCCGGAAGAAAGGGCGGGC,65400
11,TTTTATTTCCGGTTCTGAGGACGCCGCGGAAGCGGG,78400
12,GCACCGGAAGTGACCGCCTCGCGGCTGCTTCCTCTC,57700
13,GCCCTTCCGGTTATTTCCCTTCCTGTTTGTCTGCCT,48700
14,CAATTGAGGAAACAGGACCAAAGACAGGAAATGGCT,2860
15,CTCAACTTCCGGAGGCGGCAGACTTTTTCCGTCAAG,36700
16,GGGTGCGGAAACGCGGCAGCCGCGGCCGGATGCTGC,2710
17,CCTACAATTCCTGTTTTGGAGACCGCTTCCGGCAGC,3700
18,TGTGATGTTTCCTCTTGCTGTGGTTTCCTGTCATGG,4090
19,GCCTCACTTCCTGTGTTCAAGTGACAGGATGTGACA,70700
20,TGAGCTATTTGACTTCCGGTTTCCTGCCCCATTTAA,63200
21,GGAGCACTTCCGCTGGACGCACGCACTTCCGGCCCC,50800

row,Sequence,ETS1 binding intensity
1,TATCTCCTTCCTGTGTAGCATTGACTTTCCTGTCAG,14100
2,AGAAACGGAAAGAAAGTGACCCCTCCCTTCCTTTCA,175
3,TTTCTGTCCGTTTCCGACAAACTTCCCGCGCTCTTC,2630
4,TCCACTCTGCGGAAGCCACGTTCATCCTGCCCTGCC,586
5,CCCGGAGTTCCGCGCGGCGCCAGCCCTTCCGCCACG,375
6,CCTGGCCGGAAACTGAGCCGTTCACTTCCGCCACCA,14000
7,AACCAACAACTTACTTCCTTCCGGGTTTGGTGCAGA,5690
8,AGGAGGAATGGCAGGAAGAGGAAGTGAAACCGACAA,1690
9,TGGGGTCTTCCGGTTGGACCCCTGCTTCCGCTGATT,24400
10,TGAAACAGGAAGTCAGCTTCACAGCAGGAAGCAGAC,16400
11,CGCCGCCGGAAGTGCCTGGCCTCACTTCCGGTCAGA,37200
12,TGTAGGAGCTTCCTTGCAGCCTCAGGATGCCGAATT,517
13,CTGGGGGTCCGGATGCTTTGCGTTTCCCAGCAGTTG,1230
14,TGAGGCGGTTTCCTCGGCGCCTTTTCCGGCAGCGGC,1360
15,ACATAAGACATGAGGATGTCTTCCTGACTTGCGTCC,208
16,ATTTTCGGTCTTCCGGTCAGCCGGAACCACTCACAC,29800
17,GGACAGGGACCGGATGGGAGGGGAAGTCGATGCTTG,3430
18,ACAACTTCCTGTTACACAAGACAGGTATTTCCTCAT,59800
19,GAGGCGGGACTTCCTACAGCACTTCCGGCCAGAGCC,26500
20,TAGTCCTGAAACTTCCTCTGCTTCCTCCTCCTGCCC,2700
21,CTGGGCCCTTCCTGCCAGGTTGCACTTCCTGATAGC,8540

row,Sequence,ETS1 binding intensity
1,TATGTATTTCCTTATTGCAAAGGGCGGAAACGTGTA,3980
2,TCCACTTCCGGGTCCGGGACACCGCCCGGATCTTGC,64200
3,TTCATTTCCGGCGGCGGAGGCGGCAGTTTCCTAAGC,73000
4,GGCCGCTTCCGAGCGCCGCCAACCGCTTCCGGGTTC,5250
5,GGCAAAAACCCACATCCTCTTCCGCTGGCTCCACCT,8480
6,GCCACCGCCCCTTCCGGGTCCGGAACGGCTCCAGCT,7050
7,CATTTACCACTTCCTGAGGTCATTTCCTGTTTTCTT,25800
8,GGCTGGGGCGGATGCCGGGGCTGTTCCGGGCCCTCC,1230
9,CGCCGGAAGTGGTCGCGGGTCGTTCTGCTTCCTGCC,18000
10,GTTTTCAGTTGCCTTCCGGTTTCCTGCTGTGATAAC,15800
11,GCGTTACTTCCGGCGCGCGGCGGGCGGAAGTCCGGG,69700
12,GGCTCACTTCCGGCCTCAGAGCCGCTTCCGGCGCGC,71400
13,AGCAACTTCCGGTGCGCTTAGCGTTACTTCCGGCGC,116000
14,CAGCACGACTTCCTGGAGCGGGCCGGAAGTGACAAC,21000
15,TCGGCCACTTCCGGCGCGCGGGGCGGAAAGCGGGCG,75800
16,GTCACCACATCCTGAGGCTTCTCATTTCCTTTCTAC,6290
17,CGGCGGAAGGAGCGGGCGGCGTGAGCGCTTCCGCCG,811
18,GAGGGTAACTTCCTGTTTCTGCCTTCCGGGTTTGAG,47100
19,GCCGCGGCGGAAGAGGCTCGGGGAGGAAGTTATTTG,1880
20,AGAATGAGCTGCAGGAAGGCGGAAGCACTAGCGTGC,421
